An excerpt weighted towards active compounds, which were near 3.7% of everything screened.
PTHR1 ag – qHTS for PTHR1 Agonists: Primary Screen; Parathyroid hormone/parathyroid hormone-related peptide receptor (Homo sapiens), Q03431; HEK293 GP2 PTHR1 cells, GloSensor cAMP luminescence, 1 h; Potency, µM (top dose mostly 115 µM), for the others: top-dose activation, hits mostly activators; 410,000 tested, 0.075% active; AID 743266, 2014; note: potency is the fitted concentration of half-maximal effect; nearly all actives have a fitted effect of over 55% in size
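HEK-293-derived GP2 cells expressing PTHR1 and a GloSensor cAMP reporter, 3,000/well, plated overnight, given luciferin plus IBMX (each 0.5 mM as added) for 1 h at 37 °C, then compound for 1 h at 37 °C. Luminescence was read after 15 min at room temperature.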
DRD3 agonist – qHTS of D3 Dopamine Receptor Agonist: qHTS. max activation, %. 410,000 tested, 0.58% active. D3R DiscoveRx beta-arrestin cells, luminescence, 90 min. D(3) dopamine receptor (Homo sapiens), P35462; in the data active = max activation above about 30%; note: 0% is about no effect
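Cells at 1500/well, incubated overnight, then treated with pinned compounds (dopamine as control) for 90 min at 37 degrees C. DiscoveRx reagent added for 30 - 60 minutes at room temperature; luminescence read.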
BRCA1 expr act – qHTS Assay to Identify Small Molecule Activators of BRCA1 Expression; 380,000 tested, 1.1% active; Potency, µM (series often up to 46.1 µM), without a hit: at the top dose activation, actives largely listed as activators; AID 624202, 2012; MCF7-BRCA1-FFLuc reporter, luminescence, 48 h; response scale: scaled: vehicle 0%, 10 µM genistein 100%; note: potency is the fitted concentration of half-maximal effect; nearly all actives have a fitted effect of over 80% in size
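Luminescence from a BRCA1-driven firefly luciferase in MCF7 cells was read after 48 h compound exposure at 37 C. Data normalized against DMSO and a 10microM genistein activation control, then curve-fitted across the titration.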
RGS4 inhibitor – Inhibitors of Regulator of G Protein Signaling (RGS) 4: qHTS. Regulator of G-protein signaling 4 (Homo sapiens), P49798. Transcreener GDP fluorescence polarization, RGS4-accelerated GTP hydrolysis. Potency, µM (titrated, usually from 114 µM), for inactives: top-dose activity change, negative = inhibition, actives largely listed as inhibitors. 390,000 tested, 0.039% active. AID 504845, 2011; note: potency is the fitted concentration of half-maximal effect; % is set by controls: 0 for no effect and ±100 for the full control effect; nearly all actives have a fitted effect of over 75% in size
Target sequence (P49798 whole entry, looked up): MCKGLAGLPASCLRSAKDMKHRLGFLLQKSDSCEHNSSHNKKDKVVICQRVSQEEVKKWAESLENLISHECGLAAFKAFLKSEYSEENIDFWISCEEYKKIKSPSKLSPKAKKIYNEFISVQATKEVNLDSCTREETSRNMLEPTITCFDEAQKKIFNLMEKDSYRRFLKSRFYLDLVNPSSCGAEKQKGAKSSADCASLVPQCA
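MLSMR compounds (23 nl, pin-transferred) preincubated 10 min at room temperature with a 500nM (2x) first reagent, then RGS4 at 900nM (2x) plus Transcreener GDP mix added; fluorescence polarization (620/688 nm) read before and after 90 min at 30 °C.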
DRD3 antagonist – qHTS of D3 Dopamine Receptor Antagonist: qHTS | D(3) dopamine receptor (Homo sapiens), P35462 | D3R cells, DiscoveRx beta-arrestin luminescence, antagonist mode; active compounds read low | max response, negative = inhibition, % | 360,000 tested, 2.5% active | AID 652054, 2013; in the data active = max response below about -50%; inconclusive = no clear call, values can overlap the other calls; note: % is set by controls: 0 for no effect and ±100 for the full control effect
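Cells plated overnight at 1500 cells/well, then exposed to library compounds with dopamine controls for 90 minutes at 37 degrees C. DiscoveRx reagent added for 30–60 minutes at room temperature; luminescence read, quantitative HTS format.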
B2AR arrestin – qHTS assay of beta-arrestin-biased ligands of beta2-adrenergic receptor. beta-arrestin recruitment to beta2AR, cell-based reporter. Potency, µM (series often up to 46.1 µM), for the others: at the top dose activation, most hits filed as activators. 330,000 tested, 0.02% active. AID 492947, 2010;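 note: potency is the fitted concentration of half-maximal effect; 0% = DMSO controls and full agonism = EC100 isoproterenol or metaproterenol; nearly all actives have a fitted effect of over 65% in size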
Target sequence (P07550 whole entry, looked up): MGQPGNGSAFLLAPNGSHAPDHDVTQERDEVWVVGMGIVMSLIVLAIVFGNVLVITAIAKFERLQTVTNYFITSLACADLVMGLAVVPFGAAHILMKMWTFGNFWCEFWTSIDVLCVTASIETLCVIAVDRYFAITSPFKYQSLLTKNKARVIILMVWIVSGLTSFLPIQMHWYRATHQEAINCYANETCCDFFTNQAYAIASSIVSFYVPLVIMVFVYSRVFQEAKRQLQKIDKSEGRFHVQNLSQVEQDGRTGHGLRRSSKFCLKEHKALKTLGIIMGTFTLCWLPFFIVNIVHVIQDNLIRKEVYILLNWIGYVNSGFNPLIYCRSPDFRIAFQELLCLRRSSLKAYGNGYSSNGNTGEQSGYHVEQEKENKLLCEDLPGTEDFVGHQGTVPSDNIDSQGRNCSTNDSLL
* marks the source's active call; other numbers are inactive results; i = inactive; ? = inconclusive; . = no result given; [ ] = dose if it differs, or a comment. Unless noted, calls come from the whole dose curve; as a rule, active = well fitted curve in the direction sought with a large enough effect; inconclusive = small, poorly fitted or top-dose-only effect, or another doubt; inactive = no such curve, though single readings can be large; an effect the other way counts as inactive or inconclusive.

SMILES	PTHR1 ag	DRD3 agonist	BRCA1 expr act	RGS4 inhibitor	DRD3 antagonist	B2AR arrestin
C/C(=N\OC(=O)c1ccccc1)c1cc(-c2ccc(Cl)cc2)no1	i	0.3	2.82µM*	-19.2%	4.3	8.5%
CC(=O)NCc1cc(-c2ccc(Cl)cc2)no1	i	0.1	12.9%	5.7%	2.5	2.5%
CCCn1c(=O)c2ccccc2n2c(SCCOc3ccc(Cl)cc3)nnc12	i	-0.9	-5.5%	10.0%	-50.1*	-3.9%
Cn1cccc1-c1cc(C(=O)N/N=C/c2ccc([N+](=O)[O-])cc2)[nH]n1	-1.8%	-7.3	-45.2%	21.7%	-11.5	0.6%
COc1ccc(CCNC(=O)C(=O)NCC(c2cccs2)S(=O)(=O)c2ccc(F)cc2)cc1 (stereo not given)	-26.2%	14.7	.	-16.7%	.	.
COc1ccc(CNC(=O)C(CC(C)C)NC(=O)c2ccccc2C)cc1 (stereo not given)	8.8%	-3.2	-21.1%	-29.3%	-7.9	0.3%
Cc1ccc(N=Nc2ccc(C)cc2NC(=O)Nc2ccccc2F)cc1	-29.0%	0.8	9.5%	3.7%	-1.9	3.5%
CC1CCN(CC(O)COc2ccc(-c3ccccc3)cc2)CC1 (stereo not given)	?	-16.0	-31.2%	28.9%	-72.6*	0.6%
Cc1c(CCNC=O)cc(C)c2c3c(oc12)CCCC3	-9.9%	6.0	10µM*	-8.3%	0.0	.
COc1cc(Cl)ccc1OC1(C)CCN(Cc2cccc(OC)c2OC)C1 (stereo not given)	i	-11.3	-12.5%	.	-61.4*	.
Nc1n[nH]c(N)c1N=Nc1ccc2c(c1)OCO2	i	1.0	10µM*	-19.9%	0.4	-1.0%
CCC(C(=O)N1CCN(c2cccc(Cl)c2)CC1)c1ccccc1 (stereo not given)	-11.5%[57.5 µM]	0.4	-58.8%	-34.6%	-59.0*	-0.4%
Cc1ccc(C(=O)c2cc([N+](=O)[O-])ccc2N2CCCCC2)cc1	i	-8.1	-84.5%	18.2%	-65.4*	0.3%
Cc1c(C)n(C)c2ccc(C(=O)NCCCN3CCCCC3C)cc12 (stereo not given)	16.8%	-9.0	-4.1%	-15.8%[56.9 µM]	5.5	0.6%
COc1cc(C(=O)Nc2cc3c(cc2C)n(C)c(=O)c(=O)n3C)cc(OC)c1OC	-1.4%	-11.2	.	-2.6%	.	.
O=C(COc1ccc(-c2nnco2)cc1)Nc1c(F)cccc1F	i	1.4	-0.2%	-8.5%	-15.4	-0.4%
O=C(CNC(=O)c1cccs1)NCCN1CCN(c2ccccc2F)CC1	i	-11.1	2.7%	-4.8%	-51.5*	-0.1%
COc1cnc(-c2ccccn2)nc1Sc1ccc(C)cc1	-2.7%	-7.7	-58.5%	-1.2%	-2.6	0.5%
Cc1nc(C(F)(F)F)ccc1C(=O)N1CCC1(C)C(=O)NS(=O)(=O)c1ccc2c(c1)CCO2 (stereo not given)	-9.0%	-1.7	4.8%	.	0.6	.
CC1CCCN(CCOc2ccc3ccccc3c2Br)C1 (stereo not given)	i	-16.9	-10.2%	10.0%	-96.4*	-0.2%
COC(=O)[C@@]1(Cc2ccc(F)cc2)[C@H]2c3cc(C(=O)N(C)C)n(Cc4nc5ccccc5[nH]4)c3C[C@H]2CN1C(=O)c1ccccc1	i	-65.6	-44.1%	-11.3%	-67.6*	6.5%
CCCCN(C=O)c1c(CC)nc2ccc(C(=O)NCCOc3ccc(OC)cc3)cn12	i	3.5	-14.8%	.	-3.1	.
O=C(NCc1ccccn1)c1ccc(-c2ccccc2)cc1	-15.1%	3.8	12.6µM*	-22.4%	7.0	-0.3%
CN1CCN(NC(=O)CN2C(=O)/C(=C/c3c(Cl)cccc3Cl)SC2=S)CC1	i	2.3	0.5%	?	6.8	-0.9%
CSc1ccccc1OCc1cc(C(=O)N(C)Cc2ccc3nsnc3c2)no1	-32.8%	-1.9	?	27.0%	-10.1	-0.4%
SMILES	PTHR1 ag	DRD3 agonist	BRCA1 expr act	RGS4 inhibitor	DRD3 antagonist	B2AR arrestin
CCCCN(C)C(=O)C1CCN(C/C(C)=C/c2ccccc2)CC1	-6.1%[57.5 µM]	1.1	2.0%	?	-64.8*	-0.2%
COc1ccc(-c2noc(CCCCC(=O)N3CCN(c4cc(C)ccc4C)CC3)n2)cc1	-51.2%	52.9*	-54.4%	18.0%	100.5	-0.5%
CCCN1Cc2cccc(C(=O)N3CCN(c4cc(Cl)ccc4C)CC3)c2C1=O	-39.0%	-4.5	-16.2%	9.7%	-50.8*	0.0%
CCCC(=O)c1ccc(OCc2cn(CC(=O)c3ccc(O)cc3)nn2)cc1	-11.7%	-20.5	9.7%	-8.4%	-17.9	.
CCOC(=O)C1(Cc2ccccc2C)CCCN(C(=O)CN2CCCCC2=O)C1 (stereo not given)	-1.0%	58.5*	-0.6%	3.6%	-21.1	-0.7%
COCCOC(=O)c1c(C)oc2ccc(OCc3cc(C(=O)OC)oc3C)cc12	-49.6%	48.3*	2.6%	-24.5%	28.4	6.8%
Cc1cc(C)n(/N=C/c2cc([N+](=O)[O-])ccc2O)c(=O)c1	-27.3%	-24.3	-21.9%	-12.3%	-67.4*	-0.1%
COc1ccccc1Nc1c2c(nc3ccc(NC(=O)c4ccccc4F)cc13)CCCC2	-73.1%	-18.8	.	-3.9%	.	.
Cc1ccc(NC2=NCC(=O)N2Cc2ccccc2)c(C)c1	i	39.2*	2.5%	-2.1%	82.5	-0.5%
CCOC(=O)N1CCN(C(=O)CN(c2cccc(Cl)c2C)S(=O)(=O)c2ccc(C)cc2)CC1	-1.8%	0.0	11.0%	17.6%	.	.
N#C/C(=C(/O)COC(=O)c1ccc(Cl)c(S(=O)(=O)N2CCOCC2)c1)c1nc2ccccc2[nH]1	i	5.1	-6.9%	-5.5%	8.9	-0.1%
Nc1nonc1OCCOCCOCCOc1nonc1N	-15.7%	-12.8	10.3%	-31.9%	-59.2*	-0.2%
COC(=O)[C@@H]1CCCN1C(=O)CCc1nnc(CCc2c[nH]c3ccccc23)o1	-26.3%	-11.2	-0.3%	10.9%	-9.1	-0.3%
N#CC(=C1C=CC(=NO)C(Cl)=C1)c1ccccc1	-1.8%	-13.1	-0.9%	.	-81.5*	.
CC1CCN(CCCCOc2ccc(Br)cc2)CC1	-22.9%	-17.5	-13.3%	-15.1%	-51.8*	-0.3%
CC(=O)Nc1ccc(CN(C)c2c(C)nc3ccc(C(=O)N4CCN(c5ccccc5)CC4)cn23)cc1	i	-2.9	-7.1%	.	12.9	.
COc1ccc2nc(NC(=S)NC(=O)c3ccco3)sc2c1	-14.0%	4.1	5.01µM*	4.8%	-4.9	0.0%
CC1=NN(c2ccc([N+](=O)[O-])cc2)C(=O)/C1=C\N(C)C	i	-12.5	14.2%	-27.8%	-57.4*	-0.7%
CC(C)N(Cc1ccccc1)C(=S)NC1CCCCC1	-16.0%	2.3	-18.7%	9.3%	-1.5	0.0%

High-throughput results: PubChem BioAssay, National Center for Advancing Translational Sciences (NCATS)
